The sample as a whole holds a higher share of hits than the screen did.
Choline anaer gr: inhibitors of anaerobic choline-dependent gram-negative bacterial growth; Gram-negative bacterium anaerobic choline minimal medium, absorbance growth; active compounds read low; calls only; 55,000 tested, 0.2% active; call rule not given here
Of the large screens only hits and unclear results are named; the others gave an inactive call.

O=[N+]([O-])C=Cc1ccc2c(c1)OCO2	Choline anaer gr active
O=C1C[C@@H]2OCC=C3CN4CC[C@]56c7ccccc7N1[C@H]5[C@H]2[C@H]3C[C@H]46	Choline anaer gr active
CC1OC(OC2CC(O)[C@]3(CO)[C@H]4C(O)C[C@]5(C)C(C6=CC(=O)OC6)CC[C@]5(O)[C@@H]4CC[C@]3(O)C2)C(O)C(O)C1O (stereo partly drawn)	none
CC[C@]1(O)CCC2C3CCC4=CCCCC4C3CC[C@@]21C (stereo partly drawn)	none
Cc1cccc(OCC(=O)N2CCN(CC(=O)Nc3nnc(-c4ccccc4)s3)CC2)c1C	none
Clc1ccc(C(OCCN2CCCCC2)c2ccccc2)cc1 (stereo not drawn)	none
CCN1C[C@]2(OC(=O)c3ccccc3NC(C)=O)CCC(OC)[C@]34C1C(C[C@H]23)[C@@]1(O)CC(OC)[C@H]2C[C@H]4[C@]1(O)C2OC (stereo partly drawn)	none
Cn1cc(C2=CCN(CC(=O)Nc3ccc(F)cc3)CC2)cn1	none
CN1C2CCC1CC(OC(c1ccccc1)c1ccccc1N)C2 (stereo not drawn)	none
CCOC(=O)Cc1csc(NC(=O)c2cccn(Cc3ccc(Br)cc3)c2=O)n1	none
